In ChEMBL document CHEMBL2218924, “A broad activity screen in support of a chemogenomic map for kinase signalling research and drug discovery” (Biochem J, 2013):

Columns and labels:
[1] = target: T1, Rhodopsin kinase GRK7 (Homo sapiens) (UniProt Q8WTQ7); details: at 10 µM
T1 sequence (whole entry): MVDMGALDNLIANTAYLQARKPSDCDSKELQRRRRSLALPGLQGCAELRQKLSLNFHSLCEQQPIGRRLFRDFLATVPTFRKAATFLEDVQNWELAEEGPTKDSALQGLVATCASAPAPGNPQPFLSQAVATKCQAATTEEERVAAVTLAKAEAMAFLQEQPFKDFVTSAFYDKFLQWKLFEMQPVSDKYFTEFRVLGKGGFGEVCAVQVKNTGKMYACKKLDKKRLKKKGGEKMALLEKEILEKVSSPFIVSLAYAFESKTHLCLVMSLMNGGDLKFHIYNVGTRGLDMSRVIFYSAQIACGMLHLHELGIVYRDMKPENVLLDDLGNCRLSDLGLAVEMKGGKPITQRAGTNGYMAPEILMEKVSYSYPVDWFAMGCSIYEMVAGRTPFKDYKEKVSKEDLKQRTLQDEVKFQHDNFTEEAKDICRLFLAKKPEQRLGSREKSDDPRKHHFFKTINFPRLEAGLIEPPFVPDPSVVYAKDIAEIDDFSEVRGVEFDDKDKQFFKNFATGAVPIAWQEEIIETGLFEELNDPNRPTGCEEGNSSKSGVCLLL

[2] = target: Glycogen synthase kinase-3 alpha (Homo sapiens) (UniProt P49840); details: at 1 µM
Glycogen synthase kinase-3 alpha (Homo sapiens), sequence (P49840 2-483 limits assumed): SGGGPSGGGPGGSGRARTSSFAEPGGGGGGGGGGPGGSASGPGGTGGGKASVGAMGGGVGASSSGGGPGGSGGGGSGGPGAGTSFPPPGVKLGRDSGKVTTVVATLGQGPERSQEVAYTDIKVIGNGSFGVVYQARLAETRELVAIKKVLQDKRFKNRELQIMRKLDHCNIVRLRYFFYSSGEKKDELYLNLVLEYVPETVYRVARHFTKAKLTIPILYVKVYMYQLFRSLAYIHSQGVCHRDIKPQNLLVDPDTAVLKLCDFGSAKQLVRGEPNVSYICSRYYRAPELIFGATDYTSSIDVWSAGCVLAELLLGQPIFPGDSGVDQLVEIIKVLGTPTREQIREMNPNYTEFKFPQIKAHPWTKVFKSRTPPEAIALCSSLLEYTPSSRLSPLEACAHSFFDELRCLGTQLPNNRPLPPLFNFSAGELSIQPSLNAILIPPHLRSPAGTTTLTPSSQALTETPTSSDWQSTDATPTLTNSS

[3] = target: Glycogen synthase kinase-3 alpha (Homo sapiens) (UniProt P49840); details: at 10 µM
[4] = target: Glycogen synthase kinase-3 beta (Homo sapiens) (UniProt P49841); details: at 1 µM
Glycogen synthase kinase-3 beta (Homo sapiens), sequence (P49841 whole entry, looked up): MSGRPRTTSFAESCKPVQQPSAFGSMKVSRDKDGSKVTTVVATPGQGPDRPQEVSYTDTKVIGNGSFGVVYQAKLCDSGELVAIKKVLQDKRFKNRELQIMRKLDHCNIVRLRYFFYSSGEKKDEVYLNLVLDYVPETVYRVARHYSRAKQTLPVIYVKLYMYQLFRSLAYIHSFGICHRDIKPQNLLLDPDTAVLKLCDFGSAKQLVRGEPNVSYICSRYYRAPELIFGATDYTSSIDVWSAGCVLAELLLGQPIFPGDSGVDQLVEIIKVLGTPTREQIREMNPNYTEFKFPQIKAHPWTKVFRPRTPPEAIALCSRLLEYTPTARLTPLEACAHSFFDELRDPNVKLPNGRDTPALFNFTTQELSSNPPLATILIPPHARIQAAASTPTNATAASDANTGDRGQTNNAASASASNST

[5] = target: Glycogen synthase kinase-3 beta (Homo sapiens) (UniProt P49841); details: at 10 µM
[6] = target: Homeodomain-interacting protein kinase 1 (Homo sapiens) (UniProt Q86Z02); details: at 1 µM
Homeodomain-interacting protein kinase 1 (Homo sapiens), sequence (Q86Z02 whole entry, looked up): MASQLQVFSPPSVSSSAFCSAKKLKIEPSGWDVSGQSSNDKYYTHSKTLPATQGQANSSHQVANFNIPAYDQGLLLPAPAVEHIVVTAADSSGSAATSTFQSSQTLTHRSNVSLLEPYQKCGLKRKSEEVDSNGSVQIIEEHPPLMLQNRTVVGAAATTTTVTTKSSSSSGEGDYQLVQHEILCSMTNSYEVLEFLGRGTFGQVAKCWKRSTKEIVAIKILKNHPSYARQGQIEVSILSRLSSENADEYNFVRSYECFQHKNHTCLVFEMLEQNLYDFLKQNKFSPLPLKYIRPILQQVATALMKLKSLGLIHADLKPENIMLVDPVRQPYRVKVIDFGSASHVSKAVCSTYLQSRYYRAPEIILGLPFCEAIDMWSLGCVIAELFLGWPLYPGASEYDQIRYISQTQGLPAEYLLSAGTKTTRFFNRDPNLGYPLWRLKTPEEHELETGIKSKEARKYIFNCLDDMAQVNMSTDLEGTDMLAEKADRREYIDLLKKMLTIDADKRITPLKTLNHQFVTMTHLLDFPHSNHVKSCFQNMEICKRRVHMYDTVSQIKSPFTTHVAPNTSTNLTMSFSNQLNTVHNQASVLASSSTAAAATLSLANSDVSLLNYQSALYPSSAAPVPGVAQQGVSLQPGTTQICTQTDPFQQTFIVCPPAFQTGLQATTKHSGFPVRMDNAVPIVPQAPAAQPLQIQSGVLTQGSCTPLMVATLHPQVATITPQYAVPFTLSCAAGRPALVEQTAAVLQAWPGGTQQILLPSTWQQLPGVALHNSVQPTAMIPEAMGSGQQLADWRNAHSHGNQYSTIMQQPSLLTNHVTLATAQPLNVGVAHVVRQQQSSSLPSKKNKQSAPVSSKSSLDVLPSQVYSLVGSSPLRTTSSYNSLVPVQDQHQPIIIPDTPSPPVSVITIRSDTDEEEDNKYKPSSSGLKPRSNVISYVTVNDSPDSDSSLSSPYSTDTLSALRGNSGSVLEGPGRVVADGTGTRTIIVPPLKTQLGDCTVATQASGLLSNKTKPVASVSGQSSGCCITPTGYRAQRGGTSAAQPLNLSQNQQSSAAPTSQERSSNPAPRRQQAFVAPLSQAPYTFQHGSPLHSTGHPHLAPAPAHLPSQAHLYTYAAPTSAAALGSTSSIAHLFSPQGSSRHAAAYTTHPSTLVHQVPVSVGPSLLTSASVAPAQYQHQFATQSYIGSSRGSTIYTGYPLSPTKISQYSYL

[7] = target: Homeodomain-interacting protein kinase 1 (Homo sapiens) (UniProt Q86Z02); details: at 10 µM
[8] = target: Homeodomain-interacting protein kinase 2 (Homo sapiens) (UniProt Q9H2X6); details: at 1 µM
Homeodomain-interacting protein kinase 2 (Homo sapiens), sequence (Q9H2X6 whole entry, looked up): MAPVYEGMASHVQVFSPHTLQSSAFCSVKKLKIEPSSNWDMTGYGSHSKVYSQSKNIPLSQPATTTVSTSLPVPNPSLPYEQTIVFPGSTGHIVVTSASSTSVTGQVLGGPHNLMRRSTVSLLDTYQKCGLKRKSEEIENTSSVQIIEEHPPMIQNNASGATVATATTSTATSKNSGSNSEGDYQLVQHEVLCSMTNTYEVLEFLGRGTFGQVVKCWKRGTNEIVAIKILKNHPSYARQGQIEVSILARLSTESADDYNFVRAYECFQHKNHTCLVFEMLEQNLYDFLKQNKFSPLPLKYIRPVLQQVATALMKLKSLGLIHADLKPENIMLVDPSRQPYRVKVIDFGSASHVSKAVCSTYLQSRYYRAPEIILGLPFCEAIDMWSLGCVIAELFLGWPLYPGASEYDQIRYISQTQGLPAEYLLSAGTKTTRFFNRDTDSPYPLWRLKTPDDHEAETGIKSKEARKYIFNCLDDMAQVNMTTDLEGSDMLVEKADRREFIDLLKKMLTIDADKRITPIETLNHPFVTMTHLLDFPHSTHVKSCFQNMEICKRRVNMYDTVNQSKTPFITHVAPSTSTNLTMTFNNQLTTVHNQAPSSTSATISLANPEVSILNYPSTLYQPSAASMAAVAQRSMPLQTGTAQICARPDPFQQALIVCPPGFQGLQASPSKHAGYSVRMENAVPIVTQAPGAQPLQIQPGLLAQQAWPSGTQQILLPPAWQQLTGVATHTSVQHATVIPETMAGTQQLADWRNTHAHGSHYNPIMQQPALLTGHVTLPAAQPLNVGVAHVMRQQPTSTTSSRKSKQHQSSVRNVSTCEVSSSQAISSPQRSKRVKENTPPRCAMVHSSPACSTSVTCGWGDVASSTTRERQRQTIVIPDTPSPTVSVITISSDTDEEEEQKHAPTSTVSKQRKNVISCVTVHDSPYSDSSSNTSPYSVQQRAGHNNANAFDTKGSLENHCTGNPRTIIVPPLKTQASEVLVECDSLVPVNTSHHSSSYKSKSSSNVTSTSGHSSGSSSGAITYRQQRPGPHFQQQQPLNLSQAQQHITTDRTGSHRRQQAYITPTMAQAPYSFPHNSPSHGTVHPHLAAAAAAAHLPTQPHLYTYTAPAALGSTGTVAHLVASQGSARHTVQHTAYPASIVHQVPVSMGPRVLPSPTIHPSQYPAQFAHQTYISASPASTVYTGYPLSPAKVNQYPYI

[9] = target: Homeodomain-interacting protein kinase 2 (Homo sapiens) (UniProt Q9H2X6); details: at 10 µM
[10] = target: Homeodomain-interacting protein kinase 3 (Homo sapiens) (UniProt Q9H422); details: at 1 µM
Homeodomain-interacting protein kinase 3 (Homo sapiens), sequence (Q9H422 whole entry, looked up): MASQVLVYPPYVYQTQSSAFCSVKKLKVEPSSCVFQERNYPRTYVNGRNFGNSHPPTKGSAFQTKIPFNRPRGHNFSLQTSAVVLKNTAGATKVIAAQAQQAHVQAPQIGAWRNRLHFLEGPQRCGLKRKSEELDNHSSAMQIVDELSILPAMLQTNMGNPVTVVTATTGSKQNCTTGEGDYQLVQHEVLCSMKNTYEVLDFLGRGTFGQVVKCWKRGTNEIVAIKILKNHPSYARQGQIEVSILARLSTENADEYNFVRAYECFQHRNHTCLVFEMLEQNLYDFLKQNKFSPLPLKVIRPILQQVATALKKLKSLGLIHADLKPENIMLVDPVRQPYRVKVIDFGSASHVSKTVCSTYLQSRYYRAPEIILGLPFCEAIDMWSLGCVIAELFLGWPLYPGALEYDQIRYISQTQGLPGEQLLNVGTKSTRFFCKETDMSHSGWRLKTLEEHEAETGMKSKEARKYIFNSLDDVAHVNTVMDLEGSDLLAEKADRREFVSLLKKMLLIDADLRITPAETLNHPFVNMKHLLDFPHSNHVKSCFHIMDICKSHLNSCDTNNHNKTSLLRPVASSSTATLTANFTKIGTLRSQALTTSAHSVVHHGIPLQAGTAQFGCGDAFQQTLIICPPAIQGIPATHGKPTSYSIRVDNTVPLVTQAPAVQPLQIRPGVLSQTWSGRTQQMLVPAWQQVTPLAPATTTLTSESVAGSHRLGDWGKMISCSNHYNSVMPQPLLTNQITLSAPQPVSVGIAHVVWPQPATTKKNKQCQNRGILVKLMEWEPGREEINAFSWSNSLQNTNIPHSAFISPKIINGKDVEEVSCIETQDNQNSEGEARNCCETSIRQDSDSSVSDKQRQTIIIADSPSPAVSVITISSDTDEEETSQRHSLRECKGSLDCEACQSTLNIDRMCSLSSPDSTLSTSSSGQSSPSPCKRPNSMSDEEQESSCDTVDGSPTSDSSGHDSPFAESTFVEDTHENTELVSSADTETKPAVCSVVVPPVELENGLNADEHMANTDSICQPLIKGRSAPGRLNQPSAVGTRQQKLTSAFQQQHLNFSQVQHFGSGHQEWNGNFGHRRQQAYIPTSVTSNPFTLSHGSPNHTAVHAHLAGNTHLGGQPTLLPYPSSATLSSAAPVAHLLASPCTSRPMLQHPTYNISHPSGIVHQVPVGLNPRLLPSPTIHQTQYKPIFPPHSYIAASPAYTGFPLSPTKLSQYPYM

SMILES: Ic1cccc(CSc2nnc(-c3ccncc3)o2)c1
- residual activity [1]: 76%
- residual activity [2]: 32%
- residual activity [3]: 10%
- residual activity [4]: 43%
- residual activity [5]: 33%
- residual activity [6]: 101%
- residual activity [7]: 91%
- residual activity [8]: 76%
- residual activity [9]: 54%
- residual activity [10]: 96%

SMILES: O=c1c2ccccc2[nH]c(=S)n1CCN1CCC(=C(c2ccc(F)cc2)c2ccc(F)cc2)CC1
- residual activity [1]: 97%
- residual activity [2]: 102%
- residual activity [3]: 142%
- residual activity [4]: 99%
- residual activity [5]: 123%
- residual activity [6]: 94%
- residual activity [7]: 106%
- residual activity [8]: 102%
- residual activity [9]: 94%
- residual activity [10]: 100%

SMILES: Oc1ccc(Nc2nc(-c3ccc(Cl)cc3)cs2)cc1
- residual activity [1]: 103%
- residual activity [2]: 97%
- residual activity [3]: 88%
- residual activity [4]: 131%
- residual activity [5]: 114%
- residual activity [7]: 95%
- residual activity [8]: 92%
- residual activity [9]: 89%
- residual activity [10]: 105%

SMILES: N#CC(C#N)=C(N)/C(C#N)=C/c1ccc(O)cc1
- residual activity [1]: 91%
- residual activity [4]: 83%
- residual activity [5]: 88%
- residual activity [6]: 97%
- residual activity [7]: 99%
- residual activity [8]: 91%
- residual activity [9]: 78%

SMILES: Nc1cccc(-c2cc3c(Oc4cccc(O)c4)ncnc3[nH]2)c1
- residual activity [1]: 91%
- residual activity [2]: 27%
- residual activity [3]: 3%
- residual activity [4]: 22%
- residual activity [5]: 6%
- residual activity [8]: 95%
- residual activity [9]: 54%

SMILES: COc1cc2ncc(-c3ccccc3)nc2cc1OC
- residual activity [4]: 93%
- residual activity [5]: 138%
- residual activity [8]: 96%
- residual activity [9]: 97%
- residual activity [10]: 100%

SMILES: Nc1nc(Nc2ccc(S(N)(=O)=O)cc2)nn1C(=S)Nc1c(F)cccc1F
- residual activity [2]: 3%
- residual activity [3]: 2%
- residual activity [4]: 4%
- residual activity [5]: 0%
- residual activity [6]: 30%
- residual activity [7]: 47%
- residual activity [8]: 12%
- residual activity [9]: 0%
- residual activity [10]: 25%

SMILES: CN(C)CCCn1cc(C2=C(c3c[nH]c4ccccc34)C(=O)NC2=O)c2ccccc21
- residual activity [1]: 7%
- residual activity [2]: 18%
- residual activity [3]: 2%
- residual activity [4]: 24%
- residual activity [5]: 3%
- residual activity [6]: 90%
- residual activity [7]: 53%
- residual activity [8]: 69%
- residual activity [9]: 21%
- residual activity [10]: 87%

SMILES: c1ccc(-c2n[nH]c3c2oc2ccccc23)cc1
- residual activity [1]: 64%
- residual activity [4]: 95%
- residual activity [5]: 67%
- residual activity [8]: 98%
- residual activity [9]: 58%
- residual activity [10]: 92%

SMILES: CC[n+]1c(/C=C/N(C)c2ccccc2)n(-c2ccccc2)c2ccc(-c3nc4ccccc4s3)cc21
- residual activity [1]: 97%
- residual activity [2]: 122%
- residual activity [4]: 109%
- residual activity [5]: 116%
- residual activity [6]: 102%
- residual activity [7]: 93%
- residual activity [8]: 95%
- residual activity [9]: 77%
- residual activity [10]: 99%

SMILES: O=[N+]([O-])c1ccc(-c2nc(-c3ccc(F)cc3)c(-c3ccncc3)[nH]2)cc1
- residual activity [1]: 92%
- residual activity [2]: 99%
- residual activity [3]: 84%
- residual activity [4]: 73%
- residual activity [5]: 83%
- residual activity [6]: 111%
- residual activity [8]: 107%
- residual activity [9]: 100%
- residual activity [10]: 110%

SMILES: N#CCCc1ccc2c(c1)-c1[nH]c3ccc([N+](=O)[O-])cc3c1CC(=O)N2
- residual activity [2]: 1%
- residual activity [3]: 0%
- residual activity [4]: -3%
- residual activity [5]: 0%
- residual activity [8]: 64%
- residual activity [9]: 24%

SMILES: O=C1Nc2ccc(Br)cc2/C1=C\c1cc2c([nH]1)CCCC2
- residual activity [2]: 113%
- residual activity [3]: 122%
- residual activity [7]: 99%
- residual activity [8]: 82%
- residual activity [10]: 97%

SMILES: CCN(CC)C(=O)c1ccc(Nc2nc(OCC3CCCCC3)c3nc[nH]c3n2)cc1
- residual activity [1]: 78%
- residual activity [2]: 72%
- residual activity [3]: 15%
- residual activity [4]: 75%
- residual activity [5]: 26%
- residual activity [9]: 28%
- residual activity [10]: 99%

SMILES: CCC(=O)Nc1ccc2ncnc(Nc3cccc(Br)c3)c2c1
- residual activity [1]: 86%
- residual activity [2]: 125%
- residual activity [3]: 142%
- residual activity [4]: 108%
- residual activity [5]: 96%
- residual activity [6]: 98%
- residual activity [7]: 105%
- residual activity [8]: 104%
- residual activity [9]: 103%
- residual activity [10]: 92%
